Only some compounds are listed: those with a hit (about 2.5% of all), similar ones and a draw of the others.
VACV mCherry inh – qHTS for Stage-Specific Inhibitors of Vaccinia Orthopoxvirus: mCherry Reporter Primary qHTS; Potency, µM (top dose mostly 36.5 µM), for inactives: at the top dose activity change, negative = inhibition, hits mostly inhibitors; hit rate 0.63% among 310,000; AID 720579, 2013; Vaccinia virus mCherry reporter infection, fluorescence; calls by dose curve; tested in A549 cells; further: nearly all actives have a fitted effect of over 35% in size
VACV Venus inh – qHTS for Stage-Specific Inhibitors of Vaccinia Orthopoxvirus: Venus Reporter Primary qHTS; Potency, µM (highest dose often 36.5 µM), without a hit: at the top dose activity change, negative = inhibition, most hits filed as inhibitors; Vaccinia virus Venus reporter expression, fluorescence; hit rate 0.46% among 330,000; calls by dose curve; tested in A549 cells; further: nearly all actives have a fitted effect of over 30% in size
MARV entry inh – qHTS for inhibitors of binding or entry into cells for Marburg Virus. Marburg virus pseudotyped entry inhibition, cell reporter. hit rate 1.8% among 300,000. Potency, µM (doses to about 37.8 µM), for inactives: at the highest dose activity change, negative = inhibition, hits mostly inhibitors; calls by dose curve; tested in HEK293 cells
LASV entry inh – qHTS for Inhibitors of binding or entry into cells for Lassa Virus | AID 540256, 2011 | Potency, µM (doses to about 37.9 µM), for the others: top-dose activity change, negative = inhibition, actives largely listed as inhibitors | hit rate 1.2% among 300,000 | Lassa virus pseudotype entry inhibition, cell reporter; calls by dose curve; tested in HEK293 cells; further: nearly all actives have a fitted effect of over 50% in size
Active calls of the source: *; i = inactive; ? = inconclusive; . = not tested or not shown; + = active, no number; [ ] = dose if it differs, or a comment. On the % scale 0 is the no-effect control and ±100 the full control effect; potency means the concentration at half of the fitted maximal effect.

SMILES | VACV mCherry inh | VACV Venus inh | MARV entry inh | LASV entry inh
CN(C)c1ccc(/C=C/c2nc3ccccc3s2)cc1 | -21% | -19% | 2µM* | 2.2µM*
COc1ccc(OCCN2CCC(C(=O)NC(c3ccc(F)cc3)c3ccc4ccccc4n3)CC2)cc1 (stereo not given) | i | -5% | . | .
CCCCCCC[n+]1ccc(/C=C/c2c(C)[nH]c3ccccc23)cc1 | 28µM* | 256% | . | .
c1ccc(Oc2cccc(OCCCCN3CCCC3)c2)cc1 | . | . | 21µM* | -18%
CCCCOC(=O)Nc1ccc(S(=O)(=O)Nc2nc(C)cc(C)n2)cc1 | i | -11% | -6% | -22%[14.3 µM]
C=CC[C@H](CC(=O)N(CCO)Cc1ccccc1)C(=O)N[C@H](COC(=O)[C@@H](CC=C)Cc1ccc(F)cc1)C(C)(C)C | -5% | ? | . | .
COc1cccc(/C=N/Nc2nnc(C)n2N)c1O | 7.1µM* | ? | ? | 9%[46.1 µM]
C=CCOc1ccc(/C=C2\SC(=Nc3cccnc3)NC2=O)cc1 | i | 35% | ? | 3.5µM*
Cc1ccc(C(=O)COC(=O)COc2ccccc2[N+](=O)[O-])s1 | -11% | -4% | ? | 14%
Cc1cc2c(cc1C)N[C@]1(C[C@H]3CCCC(=O)N4CC[C@@H](C1)[C@@H]34)C(=NCc1ccccc1)N2 | -13% | -28% | . | .
CCN(CC)CCN(Cc1cc2cc3c(cc2[nH]c1=O)OCCO3)C(=S)NCC(C)C | -15% | ? | 11µM* | ?
O=S(=O)(c1ccc(S(=O)(=O)N(Cc2ccc(F)cc2)C2CCCC2)cc1)N1CCCC1 | . | -22% | 10µM* | -17%
COc1cccc(O)c1CN1CCC2(CC1)c1ccccc1[C@@H](NC(=O)c1ccsc1)[C@@H]2OC | -13% | -1% | . | .
O=C1/C(=C/c2ccncc2)CCC/C1=C\c1ccncc1 | 10µM* | 11µM* | . | .
CCOC(=O)C1=CCN(S(=O)(=O)c2ccc(F)cc2)C1c1ccc(Cl)c(Cl)c1 (stereo not given) | 7.9µM* | 13µM* | . | .
COc1ccc(OC)c([C@H]2/C(=C(\O)c3ccccc3)C(=O)C(=O)N2Cc2ccco2)c1 | . | . | 10%[46.1 µM] | .
Cc1ccc(NC2=C/C(=N\S(=O)(=O)c3cccs3)c3ccccc3C2=O)c(C)c1 | 10µM* | 6.3µM* | ? | ?
COc1ccc(OC)c(CN2CCOc3ccc(C(O)c4cccnc4)cc3C2)c1 (stereo not given) | -22% | -13% | . | .
CCCCCCCCCCCCCCCC(=O)NC[C@@H](COP(=O)([O-])OCC[N+](C)(C)C)OCC | . | . | 6.5µM* | .
CN(C)c1c(Cl)cc(/C=C/c2ccnc3ccccc23)cc1Br | -21% | -16% | . | .
Cc1cc(C)nc(SCc2ccc(C(=O)N/N=C/c3ccncc3)cc2)n1 | i | -18% | 4%[46.1 µM] | -2%[46.1 µM]
Cc1ccc(NC(=O)Cn2c(O)c(N=NC(N)=S)c3ccccc32)cc1 | ? | 0.28µM* | 8.9µM* | ?
CCN1C(=NCc2cccc(Cl)c2)N[C@@H](c2cccc(C(F)(F)F)c2)C(C(=O)OC)=C1C | -15% | ? | . | .
Clc1ccc(OCc2cc(-c3ccccc3)no2)c(Cl)c1 | -10% | -11% | 7.1µM* | 11µM*
CC(C)=CCCC1(C)C=Cc2c(O)c3c(c(CC=C(C)C)c2O1)OC12C(=CC4CC1C(C)(C)OC2(C/C=C(/C)C(=O)O)C4O)C3=O (stereo not given) | 13µM* | 11µM* | . | .
SMILES | VACV mCherry inh | VACV Venus inh | MARV entry inh | LASV entry inh
O=C(Nc1ccc(Cl)cc1)Nc1nnc(-c2ccncc2)s1 | -8% | -26% | ? | 4µM*
Cc1ccccc1-n1cc(CNC(=O)CN2Cc3ccccc3OC(C)C2)cn1 (stereo not given) | -5% | -1% | . | .
CC(=O)N1CCC[C@H]1C(=O)N1CCc2c(cnc(C)c2CNC(=O)/C=C/c2cccs2)C1 | -3% | 3% | . | .
OC(CNCc1ccc(Cl)cc1)(c1ccccc1)c1ccc(F)cc1 (stereo not given) | ? | -3% | ? | -18%
O=C(CN1CCc2ccccc2C1)Nc1ccccc1N1CCCCCC1 | . | . | 18µM* | -29%
Cc1ccnc(NC(=O)c2ccc(C(=O)c3ccccc3)cc2)c1 | -7% | -13% | 6.3µM* | 2.2µM*
Cc1cc(C)nc(SCc2ccc(C(=O)NNC(=O)Nc3cccc(Cl)c3)cc2)n1 | 14µM* | 11µM* | ? | 11µM*
Cc1ccc(S(=O)(=O)NCc2ccc(C(=O)NCCc3cccc(C)c3)cc2)cc1 | -5% | -10% | . | -2%[46.1 µM]
CC(C)COc1ccc(CSCCNC(=S)Nc2ccccc2)cc1 | . | 10µM* | ? | ?
COc1cc2c(cc1NC(=O)/C=C/c1cc(OC)c(OC)c(OC)c1)oc1ccccc12 | -24% | -27% | 8.9µM* | ?

Screens from PubChem.
